# Laboratory results from ChEMBL document CHEMBL1157539, “Thousands of chemical starting points for antimalarial lead identification” (Nature, 2010).
# Key:
# Assay type in all cases: functional
# [1] = test system: Plasmodium falciparum; experiment: GSK_TCMDC: Inhibition of Plasmodium falciparum 3D7 in whole red blood cells, using parasite LDH activity as an index of growth. Test compounds present at 2uM
# [2] = test system: Plasmodium falciparum; experiment: GSK_TCMDC: Inhibition of Plasmodium falciparum Dd2 in whole red blood cells, using parasite LDH activity as an index of growth. Test compounds present at 2uM
# [3] = test system: HepG2; experiment: GSK_TCMDC: Percent inhibition of human HepG2 cell line. Test compounds present at 10uM.
Compound,Inhibition [1],Inhibition [2],Inhibition [3]
Clc1ccc(C=NN=c2cc[nH]c3ccccc23)cc1,100%,97%,5%
CCOc1ccc(C(C)NC(=O)C2COc3ccccc3O2)cc1OCC (stereo unspecified),100%,100%,0%
O=[N+]([O-])c1ccc(N/C(=N\c2ccccc2Br)NC2CCCc3ccccc32)c(O)c1 (stereo unspecified),98%,89%,0%
CCCCCCCN1CC[C@@H](CCCc2ccnc3ccc(OCCN4CCOCC4)cc23)[C@@H](CC)C1.O=C(O)C(=O)O,89%,3%,14%
O=C(c1cccs1)N1N=C(c2cccs2)CC1c1cccc([N+](=O)[O-])c1 (stereo unspecified),95%,27%,5%
Cc1ccc2nc(C)n(C3CCN(C(=O)C4(c5ccccc5)CC4)CC3)c2c1,100%,83%,8%
Cc1ccc2[nH]c(C)cc(=NN=CC=Cc3ccccc3)c2c1,92%,28%,0%
O=S(=O)(Nc1ccc(CCN2CCC(N3CCCCC3)CC2)cc1)c1ccccc1C(F)(F)F,95%,8%,9%
N=C(N)NC(=O)Nc1cc(Cl)c(Cl)c(Cl)c1,100%,100%,0%
Cl.O=C(Nc1ccncc1)Nc1ccc2c(c1)CCN(C1CCC1)CC2,87%,4%,0%
Nc1nc(N)c2c(CCc3ccc4ccccc4c3)cccc2n1,100%,6%,56%
CCCNCc1ccc(-c2ccc(CN(Cc3cnc(C)cn3)C(=O)CC#N)cc2)nc1.O=C(O)C(F)(F)F,92%,0%,4%
